Data: paper PMC4336329 (PLoS ONE, 2015)
Hit rate of the full screen: of about 310,000 compounds, about 14,000 (4.5%) showed an effect of 50% or more. The effect is printed as a negative number. The list comes from a sample in which strong results are over-represented; it also holds similar structures and randomly drawn compounds.

target: human ether-à-go-go-related gene (hERG) potassium channel (human, UniProt Q12809); test: primary screen, population patch clamp on CHO cells stably expressing hERG; higher = less effect of the substance
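Also: peak tail current of the secondary pulse compared with the same well before compound.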

Sequence of human ether-à-go-go-related gene (hERG) potassium channel (Q12809 whole entry, looked up): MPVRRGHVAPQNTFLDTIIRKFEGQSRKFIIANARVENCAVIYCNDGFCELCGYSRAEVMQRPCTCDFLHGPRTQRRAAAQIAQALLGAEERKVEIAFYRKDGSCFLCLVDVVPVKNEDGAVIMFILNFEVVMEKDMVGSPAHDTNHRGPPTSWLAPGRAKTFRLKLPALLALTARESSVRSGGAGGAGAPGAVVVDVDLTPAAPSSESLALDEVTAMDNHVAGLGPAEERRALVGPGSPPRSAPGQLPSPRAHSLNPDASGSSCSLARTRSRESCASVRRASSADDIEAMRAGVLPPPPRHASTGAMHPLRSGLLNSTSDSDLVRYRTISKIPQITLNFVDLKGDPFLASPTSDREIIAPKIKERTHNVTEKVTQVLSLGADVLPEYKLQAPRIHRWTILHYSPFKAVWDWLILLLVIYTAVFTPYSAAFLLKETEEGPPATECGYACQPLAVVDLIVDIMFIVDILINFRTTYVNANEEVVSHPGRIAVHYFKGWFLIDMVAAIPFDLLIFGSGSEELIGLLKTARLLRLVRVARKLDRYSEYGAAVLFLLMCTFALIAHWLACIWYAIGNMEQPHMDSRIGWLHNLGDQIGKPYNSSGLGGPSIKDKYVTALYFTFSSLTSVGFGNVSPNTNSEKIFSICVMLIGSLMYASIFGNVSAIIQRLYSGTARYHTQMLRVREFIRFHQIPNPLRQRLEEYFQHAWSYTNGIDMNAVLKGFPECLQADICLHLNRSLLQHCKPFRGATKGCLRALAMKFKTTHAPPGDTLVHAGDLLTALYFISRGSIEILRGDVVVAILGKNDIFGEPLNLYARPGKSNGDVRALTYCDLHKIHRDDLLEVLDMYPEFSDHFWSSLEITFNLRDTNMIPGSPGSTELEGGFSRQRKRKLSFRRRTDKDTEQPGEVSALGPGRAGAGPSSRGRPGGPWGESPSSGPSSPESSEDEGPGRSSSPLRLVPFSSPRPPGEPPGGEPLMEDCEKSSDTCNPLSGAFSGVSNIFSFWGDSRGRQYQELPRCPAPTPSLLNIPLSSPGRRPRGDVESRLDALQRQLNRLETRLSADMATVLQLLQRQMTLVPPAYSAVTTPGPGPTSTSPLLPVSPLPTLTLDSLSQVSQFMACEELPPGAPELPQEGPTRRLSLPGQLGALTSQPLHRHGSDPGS

Row | SMILES | hERG current change (%, negative = inhibition) at 10uM [%]
1 | COc1ccccc1N1CCN(c2nc3ccccc3nc2C(C#N)C(=O)OC(C)C)CC1 (stereo not drawn) | -12
2 | COc1ccc(C(=S)N2CCOCC2)cc1OC(=O)c1ccc([N+](=O)[O-])cc1[N+](=O)[O-] | -52
3 | Cc1cc(C)cc(NC(=O)C2C3C=CC4(O3)C2C(=O)N(CCCN2CCCCC2)C4C(=O)NC2CCCCC2)c1 (stereo not drawn) | 20.7
4 | CC(NC1CCN(Cc2ccccc2)CC1)c1ccc(F)cc1 (stereo not drawn) | 3.46
5 | Cc1oc(-c2cccs2)nc1CSCC(=O)NC1CC1 | -3.82
6 | Cc1ccc(C(=O)N/C(=C/c2cccs2)C(=O)NCC2CCCO2)cc1 (stereo not drawn) | -9.01
7 | O=C(COc1ccc(Br)cc1Cl)NC(=O)NC1CCCC1 | -9.03
8 | O=C(COc1ccccc1)NC1CCSc2ccccc21 (stereo not drawn) | 0.0355
9 | O=C(c1cc(C2CC2)on1)N1CCN(c2ccc(F)cc2)CC1 | -43.4
10 | Cc1cccc(NC(=O)CN2C(=O)S/C(=C\c3cc(C)n(C)c3C)C2=O)c1 | -10.7
11 | CC(CN1C(C)CCCC1C)OC(=O)c1ccc(Cl)cc1Cl (stereo not drawn) | -51.7
12 | Cc1ccc(C(=O)Nc2cnc3ccccn3c2=O)cc1 | -17.2
13 | CCCCn1c(N)c(Sc2ccc(C)cc2)c(=O)[nH]c1=O | 2
14 | COc1ccc(C(C(N)=O)c2ncc(C(F)(F)F)cc2Cl)cc1 (stereo not drawn) | 4.78
15 | O=C(NCCN1C(=O)S/C(=C\c2ccc(OC(F)F)cc2)C1=O)[C@@H]1CCCN1C(=O)c1cccs1 | -63.5
16 | Cc1cc(=O)oc2c(CN3CCCC3)c(O)c(Cl)cc12 | 5.35
17 | COC(=O)CN1C(=O)[C@@H]2[C@H](C1=O)[C@@H]1CC(C(=O)OC)=C[C@@H](C(=O)OC)[C@@H]3C1=C(C(=O)[C@@]3(C)NC(=O)c1ccccc1)[C@@H]2C | -2.29
18 | CN(C)c1cc[n+](CC(=O)Nc2cc(C(F)(F)F)ccc2Cl)cc1.[Cl-] | 7.63
19 | CCOP(=O)(OCC)c1nc(-c2cccc3ccccc23)oc1NCc1ccccc1 | 10.2
20 | O=C(C1=C[C@H](C2CC2)C[C@H](OCc2ccc(CO)cc2)O1)N1CCN(Cc2ccccc2)CC1 | -62.7

Row | SMILES | hERG current change (%, negative = inhibition) at 10uM [%]
21 | Cc1cc(NS(=O)(=O)c2ccc(NC(=O)CSc3nc4ncc(Br)cc4[nH]3)cc2)nc(C)n1 | 20.8
22 | COc1cccc(NC(C)(C)c2nnnn2-c2c(C)cccc2C)c1 | -63.4
23 | COc1ccc2c(N)c(C(=O)NN)[nH]c2c1 | 2.16
24 | Cc1ccc(S(=O)(=O)N2CCC(C(=O)NCCN3CCOCC3)CC2)cc1C | 8.7
25 | COc1cccc(NC(=O)Cc2ccc3ccccc3c2)c1 | -7.16
26 | CCC(=O)c1ccc(OCC(O)Cn2nc(C)c(C(C)=O)c2C)cc1 (stereo not drawn) | -36.7
27 | O=C(CN1CCN(S(=O)(=O)c2ccc(Cl)cc2)CC1)Nc1ccc(F)cc1F | -78.3
28 | O=C(O)C(=O)O.O=[N+]([O-])c1ccc(S(=O)(=O)N2CCN(Cc3c[nH]c4ccccc34)CC2)cc1 | -54.5
29 | O=C(c1cnn2c(C(F)(F)F)cc(-c3cccs3)nc12)N1CCOCC1 | -5.7
30 | CC(C)c1cc(C(=O)N/N=C/c2cccnc2)cs1 | -31.9
31 | Cc1c(C(=O)Nc2c(C)n(C)n(-c3ccccc3)c2=O)oc2ccccc12 | 15.8
32 | O=C(NCc1cccs1)c1ccc(CS(=O)Cc2cccc(Cl)c2)o1 (stereo not drawn) | -39.6
33 | O=S(=O)(c1ccccc1)c1nc(-c2ccco2)oc1NCCCn1ccnc1 | -65.6
34 | O=C(CN1C(=O)C2CC=CCC2C1=O)Nc1ccc(S(=O)(=O)NC2=NCCCCC2)cc1 (stereo not drawn) | 1.02
35 | COc1cnc(-c2ccccc2)nc1Oc1ccccc1C | -4.2
36 | COCCn1nnnc1C(c1cccs1)N1CCCC(C)C1.Cl (stereo not drawn) | 17.9
37 | O=C(CCN1CCCCC1)N/N=C/c1ccc(Br)cc1 | -77.8
38 | CN(C)S(=O)(=O)c1ccc(N2CCCC2)c(C(=O)Nc2ccc(F)cc2F)c1 | -33.2
39 | O=C(COc1ccc(F)cc1Cl)Nc1cc(S(=O)(=O)N2CCOCC2)ccc1N1CCCCC1 | 4.24
40 | CCOC(=O)C1(Cc2ccc(OC)cc2)CCN(C(=O)c2cc(C)nn2C)CC1 | -40.5

Row | SMILES | hERG current change (%, negative = inhibition) at 10uM [%]
41 | CCN(CC)CCn1c2c(c(SCC(=O)Nc3ccc(C)c(F)c3)nc1=O)CCC2 | -63.8
42 | O=c1c2cc(F)ccc2[nH]c(=S)n1CCCN1CCOCC1 | -3.61
43 | C=C1C(C(=O)N2CCOCC2)C1C(=O)N1CCOCC1 (stereo not drawn) | 5.16
44 | CN(Cc1ccccc1O)CC1CCCN(CCc2ccc(Cl)cc2)C1 (stereo not drawn) | -76.1
45 | CCOc1cc(-c2nccc3cc(OC)c(OC)cc23)cc(OCC)c1OCC | -46.8
46 | Cc1ccc(C)c(OCC(O)CN2CCN(CCN3C(=O)c4cccc5cccc(c45)C3=O)CC2)c1.Cl (stereo not drawn) | -67.3
47 | Cc1cccc(CCN2C(N(C)C)=NC[C@@H]2C)c1 | -7.74
48 | Cc1ccc(S(=O)(=O)NNC(=O)c2cccs2)c(C)c1 | 14.4
49 | COC(=O)c1ccc(C2NC(=O)c3c(sc(C)c3C)N2)cc1 (stereo not drawn) | 10.7
50 | CCC(=O)c1ccc(OCC(O)Cn2nc(C)c(Br)c2C)cc1 (stereo not drawn) | -97.8
51 | Cc1cc(C)cc(OCC(=O)OCC(=O)N2CCc3ccccc32)c1 | 14.5
52 | O=[N+]([O-])c1ccc(-c2ccccc2)c([As](=O)(O)O)c1 | 11.9
53 | CS(=O)(=O)N1CCN(c2nc3ccc(Cl)cc3s2)CC1 | 5.72
54 | COc1ccc(-c2ccc(OC)cc2)cc1 | 7.51
55 | C=CCc1ccccc1OCC(O)CN1CCOCC1 (stereo not drawn) | 13.1
56 | COc1ccc(N2CCN(C(=O)c3cc(-c4ccc(F)cc4)[nH]c3C)CC2)cc1 | -67.4
57 | CCN(CC(=O)NCc1cccs1)C(=O)COc1ccc(C(N)=O)cc1 | 6.69
58 | COc1ccc(C2=NC(=O)/C(=C\c3cc(OC)c(OC)c(OC)c3)O2)cc1 | 8.26
59 | N=c1c2c(ncn1CCN1CCOCC1)Oc1ccc3ccccc3c1C2c1ccccc1 (stereo not drawn) | -49.3
60 | CC(O)CNc1nc2ccccc2n1-c1ncnc2sc3c(c12)CCC3 (stereo not drawn) | -55.5
